# This is one part of a sample in which hits are shown more often than they occur.
# RmlC RmlD mix = RmlC and RmlD coupled enzyme inhibitors, primary screen, biochemical, 384-well, compound mixtures, retest | hit rate 0.39% among 110,000 | inhibition, % at 5.5 µM | RmlC/RmlD coupled enzyme inhibition, 384-well mixture HTS | AID 1532, 2009; in the data active means inhibition above about 30%, passing the limit was not always enough
# HIV RNase H inh-1 = HIV-1 RT RNase H inhibitors, primary screen, biochemical, fluorescence; RT-RNase H RNA/DNA duplex cleavage; inhibition, % at 10 µM; hit rate 1.9% among 65,000; AID 565, 2006; in the data active means inhibition above about 50%
# HIV RNase H inh-2 = HIV-1 RT RNase H inhibitors, retest, confirmation, biochemical; shares compounds with HIV RNase H inh-1; AID 651, 2007; Recombinant RT RNase H, fluorescent RNA/DNA duplex cleavage; hit rate 39% among 1,000; inhibition, % at 10 µM; in the data active means inhibition above about 48%
# * = called active by the depositor; ? = inconclusive; . = not tested or not shown.
SMILES,RmlC RmlD mix,HIV RNase H inh-1,HIV RNase H inh-2
CS(=O)(=O)N(CC(=O)N1CCc2ccccc2C1)Cc1ccccc1,11,.,.
N[C@@H](CO)c1nnc([C@H](Cc2ccc(O)cc2)NC(=O)C2CCNCC2)o1,-10,.,.
CC1CN(C(=O)COc2ncnc3ccccc23)CC(C)O1 (configuration not stated),0,.,.
CCc1ccccc1N1CSC2=C(C#N)C(c3ccccc3F)CC(=O)N2C1 (configuration not stated),-3,89*,59*
CCOC(=O)CSc1nc2cc(C(=O)NCc3ccco3)ccc2c(=O)n1C1CCCCC1,14,73*,57*
CCOC(=O)C1=C(N)Oc2c(c(=O)[nH]c3ccccc23)C1c1ccccc1 (configuration not stated),8,.,.
COc1cccc2cc(C(=O)NCc3ccccn3)c(=O)oc12,7,.,.
CCCCN(C(=O)NC(=O)C1=C(N2CCOCC2)/C(=C/c2ccccc2)CC1)S(C)(=O)=O,.,-10,.
Cc1cc2oc3c(c(=O)c2cc1C)C(c1cccc(Br)c1)N(Cc1ccco1)C3=O (configuration not stated),8,5,.
Cc1ccccc1NC(=O)CSc1nc2c(c(-c3ccco3)c1C#N)CCCC2,-26,59*,73*
COc1ccc(-c2ccnc(SCC(=O)Nc3ccccn3)n2)cc1,10,.,.
COc1ccc(NCc2cc3ccccc3[nH]c2=O)cc1,-6,-6,.
Cc1cccc(C(=O)OCC(=O)Nc2ccc(N3CCCCC3)cc2)c1O,-14,88*,53*
COCCN1C(=O)N[C@@H](c2ccccc2)[C@@H](C(=O)OC)[C@H]1C,7,.,.
COC(=O)c1cn(NC(=O)c2cccc(OC)c2)c(=O)c2ccccc12,-31,.,.
Cc1cc(/C=C(\C#N)C(=O)OCC(=O)NC(=O)NC(C)(C)C)c(C)n1CCC(C)C,2,.,.
CCCCn1c(-c2ccccc2)cnc1SCC(=O)NCCc1ccc(OC)c(OC)c1,-2,.,.
CCOc1cc(C2c3c(oc4cc(C)c(Cl)cc4c3=O)C(=O)N2Cc2ccco2)ccc1O (configuration not stated),6,61*,58*
Cc1ccc(CSc2nc3c(cc2C#N)CCC3)cc1,-9,.,.
COC(=O)[C@@](C)(O)C1(C(=O)SC(C)(C)C)CC1,-5,.,.
CC(C)Cn1c(=O)c(C(=O)Nc2ccncc2)c(O)c2ccccc21,.,71*,47
O=C1Nc2ccc(Cl)cc2[C@@](C#CC2CC2)(C(F)(F)F)O1,-12,.,.
Cc1cc(C)c2cc(C#N)c(SCC(=O)NCc3ccco3)nc2c1,.,72*,35
CCCCNC(=O)c1cc2c(=O)n3cccc(C)c3nc2n(Cc2ccccc2)c1=N,6,0,.
Cc1ccc(N2CSC3=C(C#N)C(c4cccs4)CC(=O)N3C2)cc1 (configuration not stated),6,.,.
SMILES,RmlC RmlD mix,HIV RNase H inh-1,HIV RNase H inh-2
O=C(CSc1nnc(-c2ccc(O)cc2)o1)Nc1ccc2c(c1)OCCO2,-1,.,.
CCCCNC(=O)c1ccc2nc(-c3ccco3)c(-c3ccco3)nc2c1,-2,92*,2
COc1ccc(Cn2nnnc2C(c2cccnc2)N2CCN(c3ccc(O)cc3)CC2)cc1 (configuration not stated),-6,80*,85*
c1ccc(-c2nn3c(-c4ccncc4)nnc3s2)nc1,.,64*,47
CCCCOC(=O)CSCC(=O)Nc1cc(C)on1,-10,71*,5
Brc1ccc(-c2nc3ncccn3c2NC2CCCCC2)o1,-4,.,.
Cc1cc(C)n(-c2c(F)c(F)c(CO)c(F)c2F)n1,-17,.,.
NC(=O)[C@H]1CC2(CC(c3cccc(NC(=O)COc4ccc(Cl)cc4)c3)=NO2)CN1C(=O)C(c1ccccc1)c1ccccc1 (some centres not stated),6,.,.
CCCn1nnc(NC(=O)c2cccc(OCc3ccccc3)c2)n1,5,.,.
COc1ccc(-c2nc(-c3ccc(NC(=O)c4ccc(Br)o4)cc3)no2)cc1OC,7,-5,.
COC(=O)c1ccc(Cn2cnc3c(sc4nc(N5CCOCC5)c5c(c43)CCCC5)c2=O)o1,-15,64*,?
Cc1ccc(-n2c(N)c(C(=O)N3CCCCC3)sc2=S)cc1,7,95*,75*
COCCCn1c(=N)c(C(=O)NCC2CCCO2)cc2c(=O)n3cccc(C)c3nc21 (configuration not stated),.,-20,.
O=C(Nc1ccccc1F)c1cc2nc(C(F)F)cc(C(F)F)n2n1,-8,.,.
